Inconclusive results are not listed. The source made the active and inactive calls.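 Rule for the calls, unless noted: active = viability at or below 30% in both replicate assays; inconclusive = viability at or below 30% in just one of the two assays; inactive = the rest.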
Assays:
[1] = reducers of endogenous Her2 protein level, primary screen, SKBR3 breast tumor cells, AlphaScreen, ATP viability (AID 461;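 active = Her2 level under about 52% in both replicate screens, with viability over 70% of control, limit read from the data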;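 for Her2 level: lower value means less Her2 protein in the cells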;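 for viability: percent of carrier control wells set as 100% viability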); conditions: 18-24 h, measured here: SKBR3 viability, ATP luminescence, at 10 µM
[2] = biological target: Receptor tyrosine-protein kinase erbB-2 (Homo sapiens) (UniProt P04626); assay: as above; conditions: 18-24 h, at 10 µM, stronger effect = lower value
Chain of Receptor tyrosine-protein kinase erbB-2 (Homo sapiens) (P04626 whole entry, looked up): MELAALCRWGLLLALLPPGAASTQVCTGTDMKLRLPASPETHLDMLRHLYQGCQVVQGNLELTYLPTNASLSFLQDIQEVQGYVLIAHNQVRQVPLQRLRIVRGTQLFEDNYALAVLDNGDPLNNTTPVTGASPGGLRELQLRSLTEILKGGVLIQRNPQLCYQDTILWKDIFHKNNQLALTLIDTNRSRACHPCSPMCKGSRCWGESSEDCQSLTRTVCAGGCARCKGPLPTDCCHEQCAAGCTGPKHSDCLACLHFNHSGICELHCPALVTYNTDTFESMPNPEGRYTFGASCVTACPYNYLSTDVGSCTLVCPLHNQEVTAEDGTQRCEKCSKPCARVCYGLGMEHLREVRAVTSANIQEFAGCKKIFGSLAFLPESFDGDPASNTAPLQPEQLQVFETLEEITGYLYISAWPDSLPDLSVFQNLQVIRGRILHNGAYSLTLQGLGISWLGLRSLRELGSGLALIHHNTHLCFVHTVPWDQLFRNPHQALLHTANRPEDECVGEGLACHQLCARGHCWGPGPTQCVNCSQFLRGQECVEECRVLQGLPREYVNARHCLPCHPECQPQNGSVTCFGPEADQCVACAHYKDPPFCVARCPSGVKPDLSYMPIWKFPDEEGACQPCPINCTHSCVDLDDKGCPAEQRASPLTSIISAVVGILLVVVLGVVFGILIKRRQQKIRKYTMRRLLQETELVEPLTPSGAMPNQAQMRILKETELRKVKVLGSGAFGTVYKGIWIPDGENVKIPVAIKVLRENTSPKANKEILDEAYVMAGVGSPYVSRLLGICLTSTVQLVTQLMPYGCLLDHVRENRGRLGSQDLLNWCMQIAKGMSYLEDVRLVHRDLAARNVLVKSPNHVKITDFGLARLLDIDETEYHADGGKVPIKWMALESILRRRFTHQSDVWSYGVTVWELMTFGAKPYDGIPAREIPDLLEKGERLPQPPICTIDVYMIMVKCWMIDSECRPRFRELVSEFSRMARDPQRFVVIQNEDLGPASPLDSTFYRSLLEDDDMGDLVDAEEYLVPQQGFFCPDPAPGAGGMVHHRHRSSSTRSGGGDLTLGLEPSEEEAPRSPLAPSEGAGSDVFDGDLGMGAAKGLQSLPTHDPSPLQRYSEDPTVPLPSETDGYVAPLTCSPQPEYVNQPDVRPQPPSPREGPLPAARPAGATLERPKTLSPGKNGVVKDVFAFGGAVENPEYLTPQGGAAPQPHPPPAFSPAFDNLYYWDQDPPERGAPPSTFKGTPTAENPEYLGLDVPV

[3] = SK-BR-3 cell growth inhibitors, pilot screen, 24 h, human (AID 572;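 active = viability at or below 10% of carrier control in both of two separate runs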;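 note: compound exposure lasted between 18 and 24 h rather than exactly 24 h; 100% = carrier-treated control wells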); conditions: SK-BR-3 viability, CellTiter-Glo luminescence, at 10 µM, stronger effect = lower value
[4] = HUVEC growth inhibition – cell-based, human, primary screen (AID 575); conditions: HUVEC proliferation, CellTiter-Glo luminescence, 72 h; at 10 µM; stronger effect = lower value;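 note: 100% = median of untreated cell wells with 0.1% DMSO on each plate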
[5] = growth inhibitors of H69AR lung tumor, primary screen, human, duplicate replicates (AID 580;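 active = viability at or under a set limit in both replicates, limit being median viability minus 3 SD, cut at about 48% in these data, passing the limit was not always enough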;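 note: 100% = mean luminescence of untreated wells and 0% = no signal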); conditions: H69AR lung tumor cells viability, ATP luminescence, 72 h; at 10 µM; stronger effect = lower value
[6] = reversal of MRP1-mediated doxorubicin resistance, pilot screen, H69AR cells, doxorubicin co-treatment (AID 601;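 active = viability loss from added drug above about 55%, and viability with drug at most 40%, in both replicates, limit read from the data, passing the limit was not always enough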); conditions: CellTiter-Glo, 72 h, at 10 µM; for differential viability (reversal): stronger effect = higher value
[7] = 384-well plate pilot, post-Golgi transport modulator project, inhibition of yeast transport mutant growth (AID 636; in the data active = inhibition above about 31%); conditions: absorbance 615 nm, about 18 h, stronger effect = higher value
[8] = growth suppression of yeast trafficking mutant, preliminary HTS, modulators of trafficking downstream of Golgi apparatus project, 1536-format plate, OD 615 nm (AID 637; in the data active = inhibition above about 30%); conditions: yeast transport mutant growth, absorbance 615 nm, 18 h; stronger effect = higher value
[9] = OD615 S. cerevisiae growth inhibition, permissive medium, pilot counter-assay, permissive growth control for S. cerevisiae lifespan shortening project (AID 705;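 active = growth inhibition above 25% in both replicates, a cutoff set 3 SD above the mean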); conditions: OD615, 24 h, at 10 µM, stronger effect = higher value
[10] = Restrictive medium S. cerevisiae growth inhibition, OD615, pilot screen of yeast lifespan reduction project, restrictive growth control (AID 706;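 active = growth inhibition above a set limit, 3 SD over mean compound inhibition, in both replicates, cut at about 43% in these data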;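 note: modified DeaD lifespan yeast strain shifted to restrictive glucose medium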); conditions: OD615, 48 h, at 10 µM, stronger effect = higher value
[11] = viability gain of MRP-1-high H69AR cells under doxorubicin, pilot screen, MRP-1 activator project, CellTiter-Glo, duplicate (AID 807;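 active = viability increase at or above a cutoff of the median across tested compounds plus 3 SD, cut at about 8.5% in these data, passing the limit was not always enough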;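 note: compound pretreatment 18-22 h then 72 h combined with doxorubicin; 0% = doxorubicin alone and 100% = vehicle without doxorubicin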); conditions: H69AR viability with doxorubicin, CellTiter-Glo luminescence; at 10 µM; stronger effect = higher value
[12] = growth suppression of beta-catenin knockout HCT116, pilot screen, human colon tumor cells (AID 823;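 active = cell viability at or below a set limit in both duplicate runs, the limit being the all-compound median minus 4 SD, cut at about 23% in these data, passing the limit was not always enough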;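 note: 0% = wells killed by 20 µM Hyamine and 100% = untreated DMSO cell wells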); conditions: CellTiter-Glo, 60 h, at 10 µM, stronger effect = lower value
[13] = growth suppression of PTEN-deleted HCT116, pilot screen, cell-based, HCT116 clonal line, CellTiter-Glo (AID 824;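 active = viability at or below 27.92% in each of two runs, the all-compound median minus 4 SD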;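 note: 0% = 20 µM Hyamine control and 100% = vehicle cell control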); conditions: 60 h, at 10 µM, stronger effect = lower value
[14] = inhibitors of the yeast RAM network, pilot screen, dse1pr::URA3 reporter, 5-FOA selection (AID 869;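 active = inhibition over a set limit, the all-compound mean plus 3 SD, in both replicate runs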;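 note: 0% = DMSO wells with no growth and 100% = 10 µM 1-NA-PP1 with full growth; RAM network block rescues cells from 5-FOA so hits raise OD615 growth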); conditions: S. cerevisiae dse1pr::URA3 5-FOA growth, OD615, 2 d; at 10 µM; stronger effect = higher value; strain carries analog-sensitive mutant Cbk1 kinase
[15] = RAM signaling pathway blockade in yeast – S. cerevisiae, Pdr1DBD-CYC8 efflux-inhibited sensitized strain, primary screen (AID 1298;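 active = RAM network inhibition above 8.4% in each of two replicates, 3 SD over the compound average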;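 note: 0% = DMSO untreated cells without growth and 100% = 10 µM 1-NA-PP1 full growth; higher means more yeast growth rescued from 5-FOA killing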); conditions: S. cerevisiae cbk1-as DSE1-URA3 strain, 5-FOA growth OD615, 2 d; at 50 µM; stronger effect = higher value
[16] = H69AR cells + 2 uM doxorubicin, measured here: viability with 2 uM doxorubicin, stronger effect = lower value
[17] = H69AR cells, compound alone cytotoxicity

Structure (SMILES) | viability [1] [%] | Her2 level [2] | viability [3] | viability [4] | viability [5] | differential viability (reversal) ([6]; H69AR cells + 2 uM doxorubicin) | viability [6, 16] [%] | viability [6, 17] [%] | inhibition [7] | inhibition [8] | growth inhibition [9] | growth inhibition [10] | viability increase [11] | viability [12] | viability [13] | inhibition [14] | RAM network inhibition [15]
COC(=O)c1ccc(-c2nn(C)c(=O)c3ccccc23)cc1 | 93.5 | 99.5% (inactive) | 93.5% (inactive) | 83.8% (inactive) | 94.6% (inactive) | 7.75% (inactive) | 86.9 | 94.6 | -5.33% (inactive) | 4.17% (inactive) | 3.78% (inactive) | 6.35% (inactive) | -2.27% (inactive) | 94.3% (inactive) | 91% (inactive) | 0.79% (inactive) | -1.8% (inactive)
CCOC(=O)N1CCC(NC(=O)C2CCCN(C(=O)c3cc4sccc4n3C)C2)CC1 (stereo not drawn) | 113 | 114% (inactive) | 113% (inactive) | 82.2% (inactive) | 94.8% (inactive) | -0.91% (inactive) | 95.7 | 94.8 | -2.4% (inactive) | -0.83% (inactive) | -18% (inactive) | -12.6% (inactive) | 0.63% (inactive) | 96.7% (inactive) | 95.7% (inactive) | 0.665% (inactive) | 0.11% (inactive)
CCOC(=O)N1CCN(Cc2nc3c(c(=O)n(C)c(=O)n3C)n2Cc2ccc(F)cc2)CC1 | 86.5 | 101% (inactive) | 86.5% (inactive) | 92.9% (inactive) | 72.6% (inactive) | -0.205% (inactive) | 72.8 | 72.6 | -4.27% (inactive) | 3.67% (inactive) | -5.48% (inactive) | 5.73% (inactive) | -3.14% (inactive) | 93.3% (inactive) | 81.7% (inactive) | 0.44% (inactive) | 0.36% (inactive)
CC1CCCCN1CCNC(=O)C1CCN(S(=O)(=O)c2cccc3cccnc23)CC1 (stereo not drawn) | 97 | 96.5% (inactive) | 97% (inactive) | 112% (inactive) | 100% (inactive) | 4.43% (inactive) | 95.8 | 100 | -2.53% (inactive) | -2.46% (inactive) | 8.94% (inactive) | -2.71% (inactive) | -3.57% (inactive) | 101% (inactive) | 97.9% (inactive) | 2.46% (inactive) | 6.99% (inactive)
CCOc1ccccc1N(CC(=O)N1CCCCCC1)S(C)(=O)=O | 99 | 97% (inactive) | 99% (inactive) | 97.5% (inactive) | 99.8% (inactive) | 10.3% (inactive) | 89.5 | 99.8 | -1.3% (inactive) | 1.15% (inactive) | -4.37% (inactive) | -10.9% (inactive) | -1.33% (inactive) | 91.1% (inactive) | 99.4% (inactive) | 0.65% (inactive) | 3.99% (inactive)
CCCCCn1c(CCNC(=O)CCC)nc2ccccc21 | 96.5 | 102% (inactive) | 96.5% (inactive) | 79.6% (inactive) | 87.4% (inactive) | 5.08% (inactive) | 82.4 | 87.4 | -4.67% (inactive) | 1.17% (inactive) | -0.135% (inactive) | -11.5% (inactive) | -1.41% (inactive) | 94% (inactive) | 87.2% (inactive) | 1.89% (inactive) | 2.6% (inactive)
CC1CCCN(C(=O)c2cc3c(-c4ccc(Cl)cc4)nn(C)c3s2)C1 (stereo not drawn) | 89 | 87% (inactive) | 89% (inactive) | 77.4% (inactive) | 92.5% (inactive) | 0.84% (inactive) | 91.7 | 92.5 | -1.54% (inactive) | 3% (inactive) | -9.3% (inactive) | -3.9% (inactive) | -2.82% (inactive) | 91.4% (inactive) | 93.3% (inactive) | 2.07% (inactive) | 1.62% (inactive)
Cn1cc(C2NC(=O)c3c(sc4c3CCCC4)N2)c2ccccc21 (stereo not drawn) | 99 | 78.5% (inactive) | 99% (inactive) | 61.9% (inactive) | 64.9% (inactive) | 4.49% (inactive) | 60.4 | 64.9 | 1.6% (inactive) | 5.17% (inactive) | -6.96% (inactive) | 2.46% (inactive) | -2.92% (inactive) | 101% (inactive) | 90.8% (inactive) | 0.64% (inactive) | 2.82% (inactive)
O=C(O)C1C2C=CC3(CN(C4CCCC4)C(=O)C13)O2 (stereo not drawn) | 101 | 100% (inactive) | 101% (inactive) | 100% (inactive) | 83.7% (inactive) | -9.36% (inactive) | 93.1 | 83.7 | -7.07% (inactive) | -4.83% (inactive) | 1.69% (inactive) | 2.54% (inactive) | -0.64% (inactive) | 104% (inactive) | 95.5% (inactive) | 2.34% (inactive) | -0.17% (inactive)
COCCCNC(=O)Cn1cc2c(n1)CCC(C)C2 (stereo not drawn) | 112 | 100% (inactive) | 112% (inactive) | 90.5% (inactive) | 90.1% (inactive) | -1.69% (inactive) | 91.8 | 90.1 | 0% (inactive) | 0.17% (inactive) | -1.62% (inactive) | 5.27% (inactive) | 0.05% (inactive) | 104% (inactive) | 102% (inactive) | 1.82% (inactive) | -0.72% (inactive)
CC1CCN(c2nc3c(c(=O)[nH]c(=O)n3C)n2CCSc2ncccn2)CC1 | 96.5 | 97% (inactive) | 96.5% (inactive) | 109% (inactive) | 90.8% (inactive) | 0.415% (inactive) | 90.4 | 90.8 | -4.4% (inactive) | -5.17% (inactive) | 1.06% (inactive) | -2.73% (inactive) | -0.46% (inactive) | 102% (inactive) | 102% (inactive) | 2.46% (inactive) | 2.81% (inactive)
O=C(OCCN(CCOC(=O)c1ccncc1)S(=O)(=O)c1cccs1)c1ccncc1 | 102 | 75.5% (inactive) | 102% (inactive) | 99.2% (inactive) | 104% (inactive) | 6.43% (inactive) | 97.3 | 104 | -1.64% (inactive) | 1.75% (inactive) | 4.38% (inactive) | 1.04% (inactive) | -2.14% (inactive) | 102% (inactive) | 97% (inactive) | 1.63% (inactive) | 4.78% (inactive)
O=c1[nH]c(SCc2ccc(F)cc2)nc2c1cnn2-c1ccc(F)cc1 | 69 | 106% (inactive) | 69% (inactive) | 70.7% (inactive) | 79.1% (inactive) | 38.2% (inactive) | 40.8 | 79.1 | 1.87% (inactive) | 12.3% (inactive) | -5.11% (inactive) | -7.31% (inactive) | -6.32% (inactive) | 39.8% (inactive) | 51.5% (inactive) | 1.02% (inactive) | 4.01% (inactive)
CCCCCn1c(CN2CCN(C(=O)c3ccco3)CC2)nc2c1c(=O)n(C)c(=O)n2C | 96.5 | 103% (inactive) | 96.5% (inactive) | 92.8% (inactive) | 77.5% (inactive) | 27.9% (inactive) | 49.5 | 77.5 | -5.6% (inactive) | -5.83% (inactive) | -0.285% (inactive) | -8.78% (inactive) | -2.57% (inactive) | 93.6% (inactive) | 93.2% (inactive) | -0.2% (inactive) | 1.17% (inactive)
CC1CCc2nn(CC(=O)NCCCN3CCOCC3)cc2C1 (stereo not drawn) | 99.5 | 102% (inactive) | 99.5% (inactive) | 85.6% (inactive) | 90.5% (inactive) | 2.46% (inactive) | 88.1 | 90.5 | -3.97% (inactive) | -0.83% (inactive) | 7.55% (inactive) | 6.69% (inactive) | -1.14% (inactive) | 104% (inactive) | 95% (inactive) | 3.4% (inactive) | 1.33% (inactive)
CCN(CC)CCCNC(=O)c1cn(C)c2ccc(S(=O)(=O)N(C)C)cc2c1=O | 98.5 | 116% (inactive) | 98.5% (inactive) | 99.2% (inactive) | 99.4% (inactive) | 2.72% (inactive) | 96.7 | 99.4 | -0.26% (inactive) | 1.5% (inactive) | -1.33% (inactive) | 8.49% (inactive) | -0.44% (inactive) | 101% (inactive) | 98.5% (inactive) | 2.21% (inactive) | 1.85% (inactive)
CC1CC(NC(=O)c2cnc3n(c2=O)CCS3)CC(C)(C)C1 (stereo not drawn) | 83.5 | 108% (inactive) | 83.5% (inactive) | 85.8% (inactive) | 91.7% (inactive) | 6.09% (inactive) | 85.6 | 91.7 | -4.13% (inactive) | -3% (inactive) | -8.98% (inactive) | -8.4% (inactive) | -0.41% (inactive) | 99% (inactive) | 90% (inactive) | 0.545% (inactive) | 0.68% (inactive)
CSCCC(N=CC1=C(O)CC(C)(C)CC1=O)C(=O)O (stereo not drawn) | 100 | 139% (inactive) | 100% (inactive) | 99.4% (inactive) | 87.2% (inactive) | -2.07% (inactive) | 89.3 | 87.2 | -3.21% (inactive) | -6% (inactive) | 1.4% (inactive) | 1.57% (inactive) | 0.34% (inactive) | 93.9% (inactive) | 99.9% (inactive) | 0.65% (inactive) | 4.91% (inactive)
Cn1c(NC(=O)c2ccccc2NC(=O)C(C)(C)C)nc2ccccc21 | 95 | 116% (inactive) | 95% (inactive) | 62.8% (inactive) | 60.6% (inactive) | -16.9% (inactive) | 77.5 | 60.6 | -1.73% (inactive) | 2.33% (inactive) | 3.42% (inactive) | 8.1% (inactive) | -2.36% (inactive) | 47.1% (inactive) | 55.1% (inactive) | -0.01% (inactive) | 1.74% (inactive)
